Experiment [1] deals with D(1A) dopamine receptor (Homo sapiens) (UniProt P21728). Briefly: HTS Assay for Allosteric Agonists of the Human D1 Dopamine Receptor: Primary Screen for Agonists (AID 488981). Further: potency means the concentration at half of the fitted maximal effect. The method, boiled down:
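Tetracycline-induced HEK293 Trex D1 cells with forced coupling to calcium, loaded with no-wash calcium dye; kinetic fluorescence read 180 s after compound addition for agonism, then a further 180 s after an EC20 dopamine challenge for potentiation.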

Experiment [2] concerns the target ATPase family AAA domain-containing protein 5 (Homo sapiens) (UniProt Q96QE3). Briefly: Validation screen for small molecules that inhibit ELG1-dependent DNA repair in human embryonic kidney (HEK293T) cells expressing luciferase-tagged ELG1 (AID 493107). Further: potency means the concentration at half of the fitted maximal effect; nearly all actives have a fitted effect of over 70% in size. The method, boiled down: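 Cells are dispensed in 1536-well format, then 5-fluorouridine and compound are pinned in. After a 16 hr incubation at 37 °C and 5% CO2, ONE-Glo is added and luciferase measured on a CCD imager.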

Experiment [3] deals with Peptidyl-prolyl cis-trans isomerase NIMA-interacting 1 (Homo sapiens) (UniProt Q13526). Briefly: qHTS Validation Assay to Find Inhibitors of Pin1 (AID 504536; active means well fitted inhibition curve with a large enough effect in the polarisation, with a control signal flat, not every such curve was filed as active; the % refers to the polarisation; further: potency means the concentration at half of the fitted maximal effect). In outline: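 Fluorescence polarization competition: compounds (titration) displace HiFluor-488-labeled Pin1-1b peptide from Pin1 (0.3 uM final) in pH 7.5 HEPES buffer with DTT, 10 min at room temperature; %Activity normalized to no-enzyme wells, curves fitted.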
Background: qHTS replaces the single test concentration by a dilution series.

Experiment [4] is described as follows: Inducers of the Endoplasmic Reticulum Stress Response (ERSR) in human glioma: Validation (AID 504836). In outline: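 Stably transfected U87-MG glioma cells carrying a GRP78-based luciferase sensor; 16 h compound incubation. Luminescence end-point read 10 min after Bright-Glo addition at room temperature.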
For experiment [5], the target named is Ubiquitin carboxyl-terminal hydrolase 1 (Homo sapiens) (UniProt O94782). Briefly: Inhibitors of USP1/UAF1: Pilot qHTS (AID 504865). Further: nearly all actives have a fitted effect of over 35% in size. Further: potency means the concentration at half of the fitted maximal effect. In outline: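 In 50mM HEPES pH 7.8 containing 0.5mM EDTA, 1mM TCEP, 0.1 mg/ml BSA and 0.01% Tween-20, 1nM USP1/UAF1 is exposed to compound for 15 min, then Ub-Rho (150nM final) is added and fluorescence is read over time.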
Experiment [6] has as its target ATP-dependent 6-phosphofructokinase (Trypanosoma brucei brucei) (UniProt O15648). Briefly: qHTS Assay to Find Inhibitors of T. brucei phosphofructokinase: hit validation (AID 492961). Further: series mostly up to about 51 µM. In outline: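 Luminescence from ADP-Glo reports ADP generated as T. brucei PFK (1.25 nM) phosphorylates 0.5 mM fructose-6-phosphate using 0.1 mM ATP. Reactions ran 45 min at room temperature, pH 8.0.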

Experiment [7] can be described thus: Validation screen for small molecules that induce genotoxicity in human embryonic kidney (HEK293T) cells expressing luciferase-tagged ELG1 (AID 493106). Further: potency means the concentration at half of the fitted maximal effect. In outline:
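Cells were dispensed at 2,000 per well, then 23 nL compound or DMSO was pinned in. After 16 hr at 37 °C and 5% CO2, ONE-Glo reagent was added. Luciferase activity was measured following 30 min at room temperature.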

A short description of experiment [8]: Validation screen for small molecules that induce DNA re-replication in SW480 colon adenocarcinoma cells (AID 504364). Further: potency means the concentration at half of the fitted maximal effect. In outline: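 Image-based qHTS: compounds were incubated with SW480 cells for 48 hr, nuclei stained with Hoechst, and per-nucleus fluorescence intensity scanned to flag cells with excess DNA content.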
Experiment [9] addresses DNA dC->dU-editing enzyme APOBEC-3G (Homo sapiens) (UniProt Q9HC16). Briefly: qHTS for inhibitors of Vif-A3G interactions: Validation (AID 588379). In outline: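 Yellow fluorescence (Ex 488, Em 500-530) of Vif-coexpressing HeLa A3G-eYFP cells, scanned by Acumen cytometer, reports blocked A3G degradation. Cells plated at 700/well overnight at 37 deg C before compound addition, then a further overnight compound incubation at 37 deg C.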

The target of experiment [10] is Estrogen receptor (Homo sapiens) (UniProt P03372). Briefly: qHTS assay for small molecule antagonists of estrogen receptor alpha signaling (AID 588513; active means well fitted curve in the direction sought with a large enough effect in the signal ratio, with a control signal flat, not every such curve was filed as active; the % refers to the signal ratio). In outline: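 Fluorescence from CCF4 substrate after 2 h at room temperature gave reporter activity; cells had been exposed to compound and 0.5nM 17-beta-estradiol for 18 h at 37 C. Hill-equation fitting yielded IC50 and maximal response.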

Experiment [11] has the same target. Briefly: qHTS assay for small molecule agonists of estrogen receptor alpha signaling (AID 588514; calls by dose curve; further: nearly all actives have a fitted effect of over 70% in size). In outline: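 Efficacy is expressed against 20 nM 17-beta-estradiol (100%) and DMSO basal (0%); EC50 from Hill equation. Assay: beta-lactamase reporter in ER-alpha-UAS-bla HEK 293 cells, 18 h compound incubation, CCF4 detection.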
Experiment [12] has as its target Androgen receptor (Homo sapiens) (UniProt P10275). Briefly: qHTS assay for small molecule agonists of androgen receptor signaling (AID 588515; active means well fitted curve in the direction sought with a large enough effect in the signal ratio, with a control signal flat; the % refers to the signal ratio). The conditions noted are these: AR-UAS-bla HEK293, beta-lactamase ratio, agonist 16 h; stronger effect = higher value. The method, boiled down: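 Stimulation of an AR-responsive β-lactamase reporter in GripTite HEK293 cells was measured after 16 h compound exposure at 37 °C, via CCF4 fluorescence after 2 h RT. EC50 from Hill fits, normalized to R1881 at 30 nM.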

Experiment [13] shares this target. Briefly: qHTS assay for small molecule antagonists of androgen receptor signaling (AID 588516; active means well fitted curve in the direction sought with a large enough effect in the signal ratio, with a control signal flat, not every such curve was filed as active; the % refers to the signal ratio). In outline: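 Cells were plated and incubated 5 h, compounds added in titration, then R1881 (10 nM final) as agonist. After 16 h at 37 C, CCF4 substrate was loaded for 2 h at room temperature and fluorescence measured.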

“And” between values parts separate entries of the source, which are not always exact repeats. Equal values may be shown once. Unmarked numbers belong to inactive results. Results filed as inconclusive are left out. A call without a number means that no potency is given here. The source made the active and inactive calls. Unless noted, the call rests on the fitted dose curve; in most records, active means well fitted curve in the direction sought with a large enough effect; inconclusive means small, poorly fitted or top-dose-only effect, or another doubt; inactive means no such curve, though single readings can be large; an effect the other way counts as inactive or inconclusive.

Sequence of Estrogen receptor (Homo sapiens) (P03372 whole entry, looked up): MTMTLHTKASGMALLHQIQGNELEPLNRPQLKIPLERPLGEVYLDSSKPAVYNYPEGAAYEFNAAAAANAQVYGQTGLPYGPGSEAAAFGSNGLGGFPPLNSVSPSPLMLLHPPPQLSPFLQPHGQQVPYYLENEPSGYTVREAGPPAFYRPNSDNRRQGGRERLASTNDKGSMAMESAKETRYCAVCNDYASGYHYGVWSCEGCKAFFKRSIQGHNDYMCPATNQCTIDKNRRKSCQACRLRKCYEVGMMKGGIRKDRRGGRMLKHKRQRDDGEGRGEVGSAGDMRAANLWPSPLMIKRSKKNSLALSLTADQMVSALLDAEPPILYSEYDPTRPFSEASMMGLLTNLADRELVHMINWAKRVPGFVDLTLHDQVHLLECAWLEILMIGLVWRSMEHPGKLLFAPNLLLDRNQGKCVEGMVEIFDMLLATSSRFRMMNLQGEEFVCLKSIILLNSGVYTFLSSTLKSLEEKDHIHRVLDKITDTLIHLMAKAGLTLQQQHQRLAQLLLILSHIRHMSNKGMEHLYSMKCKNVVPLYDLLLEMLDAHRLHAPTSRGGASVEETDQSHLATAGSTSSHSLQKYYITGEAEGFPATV
Sequence of Androgen receptor (Homo sapiens) (P10275 whole entry, looked up): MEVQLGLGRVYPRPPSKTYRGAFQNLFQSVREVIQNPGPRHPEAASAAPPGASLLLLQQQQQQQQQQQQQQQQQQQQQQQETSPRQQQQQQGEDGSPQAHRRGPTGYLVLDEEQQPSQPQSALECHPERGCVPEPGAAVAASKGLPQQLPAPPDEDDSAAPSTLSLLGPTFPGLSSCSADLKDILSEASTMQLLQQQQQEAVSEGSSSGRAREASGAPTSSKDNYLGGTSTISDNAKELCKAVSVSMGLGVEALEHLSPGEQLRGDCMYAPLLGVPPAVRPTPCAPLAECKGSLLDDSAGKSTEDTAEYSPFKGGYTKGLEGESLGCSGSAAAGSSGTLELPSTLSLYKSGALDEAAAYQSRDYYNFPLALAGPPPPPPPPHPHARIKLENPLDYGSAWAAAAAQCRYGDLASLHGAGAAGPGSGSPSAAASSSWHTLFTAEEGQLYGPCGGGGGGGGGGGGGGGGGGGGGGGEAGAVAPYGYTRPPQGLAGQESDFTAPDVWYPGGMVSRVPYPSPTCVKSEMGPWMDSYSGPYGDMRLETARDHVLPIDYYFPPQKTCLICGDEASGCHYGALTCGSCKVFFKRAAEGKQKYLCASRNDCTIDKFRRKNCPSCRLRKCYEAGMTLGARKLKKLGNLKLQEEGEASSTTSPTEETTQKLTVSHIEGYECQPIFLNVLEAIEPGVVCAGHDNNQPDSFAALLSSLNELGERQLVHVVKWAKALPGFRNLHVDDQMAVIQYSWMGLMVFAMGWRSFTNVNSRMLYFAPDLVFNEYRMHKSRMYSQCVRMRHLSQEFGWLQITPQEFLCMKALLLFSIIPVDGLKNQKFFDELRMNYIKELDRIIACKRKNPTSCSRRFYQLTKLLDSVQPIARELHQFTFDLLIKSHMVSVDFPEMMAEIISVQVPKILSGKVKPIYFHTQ
Sequence of ATP-dependent 6-phosphofructokinase (Trypanosoma brucei brucei) (O15648 whole entry, looked up): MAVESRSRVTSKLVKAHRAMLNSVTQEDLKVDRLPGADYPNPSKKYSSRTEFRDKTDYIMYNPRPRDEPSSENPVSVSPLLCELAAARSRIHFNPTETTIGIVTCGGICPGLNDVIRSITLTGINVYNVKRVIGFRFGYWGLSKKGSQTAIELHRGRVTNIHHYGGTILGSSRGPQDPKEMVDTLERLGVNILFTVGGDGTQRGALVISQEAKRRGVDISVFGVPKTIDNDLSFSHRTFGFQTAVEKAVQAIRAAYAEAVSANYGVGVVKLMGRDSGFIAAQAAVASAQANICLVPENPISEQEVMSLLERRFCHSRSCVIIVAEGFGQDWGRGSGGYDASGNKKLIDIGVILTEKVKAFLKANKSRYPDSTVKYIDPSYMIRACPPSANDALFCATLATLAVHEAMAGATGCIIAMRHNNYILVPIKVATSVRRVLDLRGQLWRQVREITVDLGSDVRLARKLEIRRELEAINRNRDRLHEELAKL
Sequence of Ubiquitin carboxyl-terminal hydrolase 1 (Homo sapiens) (O94782 whole entry, looked up): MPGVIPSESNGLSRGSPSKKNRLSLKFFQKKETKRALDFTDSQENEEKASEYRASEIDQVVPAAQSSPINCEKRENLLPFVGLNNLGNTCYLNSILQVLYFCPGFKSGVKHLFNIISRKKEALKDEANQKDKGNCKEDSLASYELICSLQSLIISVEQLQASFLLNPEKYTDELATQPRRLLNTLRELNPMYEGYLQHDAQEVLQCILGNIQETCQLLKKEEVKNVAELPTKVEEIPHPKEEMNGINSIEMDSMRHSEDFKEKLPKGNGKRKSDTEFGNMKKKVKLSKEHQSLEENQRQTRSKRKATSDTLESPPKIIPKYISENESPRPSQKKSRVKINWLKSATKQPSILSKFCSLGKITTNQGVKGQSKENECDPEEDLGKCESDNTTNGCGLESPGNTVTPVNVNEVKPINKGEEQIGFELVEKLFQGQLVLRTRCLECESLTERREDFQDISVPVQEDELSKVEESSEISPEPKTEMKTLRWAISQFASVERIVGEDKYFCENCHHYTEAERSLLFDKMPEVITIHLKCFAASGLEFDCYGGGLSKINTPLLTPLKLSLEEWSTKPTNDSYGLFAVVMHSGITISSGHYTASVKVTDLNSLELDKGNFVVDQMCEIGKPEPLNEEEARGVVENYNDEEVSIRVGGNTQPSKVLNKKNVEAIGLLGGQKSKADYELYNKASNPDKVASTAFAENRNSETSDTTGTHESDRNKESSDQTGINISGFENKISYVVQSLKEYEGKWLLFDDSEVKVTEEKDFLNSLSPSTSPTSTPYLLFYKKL
Sequence of DNA dC->dU-editing enzyme APOBEC-3G (Homo sapiens) (Q9HC16 whole entry, looked up): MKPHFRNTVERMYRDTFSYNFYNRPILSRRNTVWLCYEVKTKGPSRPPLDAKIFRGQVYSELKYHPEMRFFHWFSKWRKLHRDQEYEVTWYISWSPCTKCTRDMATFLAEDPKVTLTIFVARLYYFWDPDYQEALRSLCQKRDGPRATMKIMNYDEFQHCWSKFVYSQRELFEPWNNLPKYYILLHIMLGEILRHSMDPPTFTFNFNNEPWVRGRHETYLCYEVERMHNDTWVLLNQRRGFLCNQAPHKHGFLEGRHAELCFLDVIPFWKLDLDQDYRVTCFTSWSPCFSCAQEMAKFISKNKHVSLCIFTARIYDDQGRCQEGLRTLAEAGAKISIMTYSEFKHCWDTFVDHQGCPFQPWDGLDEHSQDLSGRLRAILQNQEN
Sequence of D(1A) dopamine receptor (Homo sapiens) (P21728 whole entry, looked up): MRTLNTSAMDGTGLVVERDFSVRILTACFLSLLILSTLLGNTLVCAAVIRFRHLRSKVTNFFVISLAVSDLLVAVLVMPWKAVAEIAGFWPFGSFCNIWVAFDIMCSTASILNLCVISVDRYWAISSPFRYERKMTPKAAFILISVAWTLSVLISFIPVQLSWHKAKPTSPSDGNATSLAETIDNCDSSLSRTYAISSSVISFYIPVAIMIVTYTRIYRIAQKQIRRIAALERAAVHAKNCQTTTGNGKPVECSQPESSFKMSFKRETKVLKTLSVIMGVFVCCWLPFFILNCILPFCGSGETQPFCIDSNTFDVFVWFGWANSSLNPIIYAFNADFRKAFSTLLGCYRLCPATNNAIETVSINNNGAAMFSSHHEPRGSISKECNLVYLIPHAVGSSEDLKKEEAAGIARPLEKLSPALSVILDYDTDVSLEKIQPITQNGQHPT
Sequence of Peptidyl-prolyl cis-trans isomerase NIMA-interacting 1 (Homo sapiens) (Q13526 whole entry, looked up): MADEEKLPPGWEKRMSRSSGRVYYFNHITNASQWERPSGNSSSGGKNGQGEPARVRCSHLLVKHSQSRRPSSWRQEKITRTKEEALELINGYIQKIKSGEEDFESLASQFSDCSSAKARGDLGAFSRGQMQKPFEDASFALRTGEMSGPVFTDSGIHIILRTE

In the case of `Cc1cc2c(C(C)C)c(O)c(O)c(C=O)c2c(O)c1-c1c(C)cc2c(C(C)C)c(O)c(O)c(C=O)c2c1O`, the Potency is 22.4 µM (active) in experiment [1]; 8.2 µM (active) in experiment [2]; 9.53 µM (active) in experiment [3]; 22.4 µM (active) and 31.6 µM (active) and 10 µM (active) in experiment [5]. Besides, the call in [4] was inactive.
Consider `O=[N+]([O-])c1cc([As](=O)(O)O)ccc1O`, for which the molecule was classed as inactive in [6]. Besides, the Potency entry in experiment [5] was “inactive”.
Regarding `CCCC1CCCCN1` (stereo not drawn), in experiment [6], the molecule was called inactive. In addition, the Potency entry in [5] is “inactive”.
As to `CC(C)(C)NCC(O)c1cc(Cl)c(N)c(Cl)c1` (stereo not drawn), the molecule was called inactive in experiment [6]. In addition, the Potency result in [5] was “inactive”.
On to `CC(C)CC(N(C)C)C1(c2ccc(Cl)cc2)CCC1` (stereo not drawn), for which the molecule was called inactive in experiment [6]. Further, in experiment [5], the Potency entry was “inactive”.
`CC[N+]1(C)CCCC(OC(=O)C(O)(c2ccccc2)c2ccccc2)C1` (stereo not drawn): the molecule was called inactive in [6]. Moreover, the Potency entry in [5] was “inactive”.
On to `CCN(CC)CCN1C(=O)CN=C(c2ccccc2F)c2cc(Cl)ccc21`, for which, in [6], the molecule was classed as inactive. Also, the Potency entry in [5] is “inactive”.
On to `COc1cc2c(c(OC)c1OC)-c1ccc(OC)c(=O)cc1[C@@H](NC(C)=O)CC2`, for which the Potency was 0.461 µM (active) in [7] and 0.058 µM (active) in experiment [8].
As for `CN(C)C(=O)C(CCN1CCC(O)(c2ccc(Cl)cc2)CC1)(c1ccccc1)c1ccccc1`, in experiment [7], the Potency entry was “inactive”.
For the molecule `NP(N)(=O)NC(=O)c1ccc(F)cc1`, the outcome in [9] was inactive.
In the case of `NC(=Nc1ccccc1)Nc1ccccc1`, the molecule was classed as inactive in [10].
On the same count and under the same terms, as for `C[C@]12CCC(=O)C(O)=C1CC[C@@H]1[C@@H]2CC[C@]2(C)C(=O)CC[C@@H]12`, the entry is “inactive”.
For `Clc1ccc(COC(Cn2ccnc2)c2ccc(Cl)cc2Cl)cc1` (stereo not drawn), the Potency entry in experiment [11] was “inactive”.
With `CC(C)(C)CC(C)(C)c1ccc(O)cc1`, in experiment [12], the activation is 2.26%. In addition, in experiment [13], the call was inactive.
Taken in the same sequence, the figures for `Oc1ccc(Cl)cc1Cc1ccccc1` were -12.3% and “inactive”.
